KKLEB cytotox – CF airway cell cytotoxicity counter-screen | KKLEB CF airway cells viability, ATPlite luminescence, overnight; stronger effect = lower value; cells stimulated with P. aeruginosa culture filtrate | activity change (cytotoxicity), % at 5 µM | actives 0.36% (n = 360,000);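 active means corrected activity change at or below -50% at 5 µM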
Peg3 prom inh-1 – inhibitors of Peg3 promoter; actives 1.7% (n = 360,000); inhibition, % at 20 µM; HeLa PEG-Prom luciferase reporter, luminescence, overnight;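 active means inhibition of at least 50% at 20 µM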
Shn3 inh set2 – Schnurri-3 reporter inhibition in Clone20 osteoblasts; Clone20 osteoblast Shn3 3'UTR firefly luciferase, 24 h; AID 588674; actives 0.52% (n = 360,000); inhibition, % at 12.5 µM;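 active means mean inhibition of at least 75% with every replicate also reaching 75%; inconclusive means mean inhibition at least 75% but some replicate below; inactive means mean inhibition below 75%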;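 further: 0% = median of neutral control wells and 100% = pilot-screen positive control compound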
CF NFkB block – blocks PAF-induced NF-kB reporter in cystic fibrosis cells; KKLEB NF-kB-GFP reporter, GFP fluorescence overnight; inhibition, % at 5 µM; actives 0.86% (n = 360,000); AID 588850;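 active means at least 50% inhibition at 5 µM, scaled per plate between neutral and stimulator controls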;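 further: PAF is a Pseudomonas aeruginosa culture filtrate used as stimulus; plate controls were PAF-stimulated DMSO wells for no effect and unstimulated DMSO wells for full effect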
HIF-2a block – blocks HIF-2a reporter activity; 786-0 RCC cells HIF-2a reporter, luciferase luminescence, overnight; inhibition, % at 18.8 µM; actives 0.72% (n = 360,000);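 active means inhibition of the luminescence signal of 40% or more relative to plate controls, in a single-dose primary screen at 18.75 µM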
Peg3 prom inh-2 – confirmation of Peg3 promoter inhibitors | AID 602417 | inhibition, % at 20 µM | shares compounds with Peg3 prom inh-1 | HeLa PEG-Prom luciferase reporter, luminescence, overnight | actives 84% (n = 1,300);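 active means at 20 µM dose, 40% or more inhibition averaged across four replicates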
CF NFkB conf – CF NF-kB inhibition confirmation, single concentration; actives 64% (n = 1,300); AID 602472; inhibition, % at 5 µM; shares compounds with CF NFkB block; KKLEB CF airway cells, PAF-induced NF-kB-GFP fluorescence, overnight; in the data active means inhibition above about 40%;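 further: stimulus PAF is a Pseudomonas aeruginosa filtrate and not platelet activating factor; plate controls were DMSO wells with stimulus for no effect and unstimulated DMSO wells for full effect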
Mdm2-MdmX confirm – confirmation of inhibitors of human Mdm2/MdmX interaction, set 2 | actives 99% (n = 740) | shares compounds with HIF-2a block | inhibition, % at 8 µM | AID 504601 | SaOS-2 split-luciferase Mdm2/MdmX complementation, luminescence;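 active means mean inhibition of the luminescence signal across two replicates at or above 26 percent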
HIF-2a inh conf – confirmation of HIF-2a inhibitors. shares compounds with HIF-2a block. 786-0 RCC cells, HIF-2a luciferase reporter luminescence, overnight. inhibition, % at 18.8 µM. actives 56% (n = 1,800);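 active means mean inhibition across four replicates of at least 40 percent at the single tested concentration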
HIF-1a cs – HIF-1a inhibition counter-screen for HIF-2a hits | actives 72% (n = 1,800) | MiaPaCa-2 HIF-1a luciferase reporter, desferoxamine, overnight | AID 651589 | inhibition, % at 18.8 µM | shares compounds with HIF-2a block;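 active means mean inhibition of the reporter signal across four replicates at the single tested dose of 50% or more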
Starred values were filed as active, the others as inactive; ? = inconclusive; . = no result given. Shown are actives, neighbours in structure and some others; about 2.6% of the full set was active somewhere.

SMILES | KKLEB cytotox | Peg3 prom inh-1 | Shn3 inh set2 | CF NFkB block | HIF-2a block | Peg3 prom inh-2 | HIF-2a inh conf | HIF-1a cs | others
CCc1ccc(-c2cc(C)no2)cc1S(=O)(=O)NC(C)Cc1ccco1 (stereo unspecified) | -10 | 18 | 2 | -2 | 12 | . | . | .
COc1ccccc1-c1n[nH]nc1C1=CC(=O)C[C@H](c2ccc(F)cc2)C1 | -4 | 28 | 7 | 16 | 23 | . | . | .
O=C1c2ccccc2S(=O)(=O)N1Cc1nc2ccccc2s1 | -1 | 93* | 39 | 1 | 67* | 58* | 76* | 75*
CN(C)S(=O)(=O)N1CCC(Oc2ccc(C(=O)NC3Cc4ccccc4C3)cc2)CC1 | 2 | -120 | 21 | -16 | -129 | . | . | .
Cc1cc2sc3ccc(C#CC4(O)CCCCC4)cc3c(=O)c2cc1C | -40 | 99* | 94* | -4 | 93* | 97* | 97* | 103* | Mdm2-MdmX confirm=101*
O=C(Nc1cccc(-c2ccc(N3CCCCC3)nn2)c1)C(F)(F)F | -43 | 77* | 82 | -2 | 74* | 75* | 88* | 73*
Cn1c(=O)n(CCCOc2ccc(Br)cc2)c2ccccc21 | -1 | -61 | -3 | 8 | -68 | . | . | .
Cc1ccc2nc(C)cc(Nc3ccc([N+](=O)[O-])cc3)c2c1 | -24 | 104* | 48 | -72 | 53* | 98* | 12 | 95*
Cc1ccc(-c2nnc(SCC(=O)Nc3ccccc3F)o2)cc1 | -22 | 89* | 75 | -11 | 77* | 85* | 89* | 96*
C=CCC(NC(=O)N(C)C)(C(C)=O)C(=O)OC (stereo unspecified) | . | . | . | . | 9 | . | . | .
CC(=O)C(=Cc1cccc(C#N)c1)C(=O)c1ccccc1 | -7 | 104* | 22 | 56* | 94* | 19 | 28 | 87* | CF NFkB conf=-61
O=C(O)c1ccc(N/N=C/c2ccc3nccnc3c2)cc1 | -15 | 99* | 80 | 21 | 91* | 96* | 96* | 83*
COc1cc(SC)ccc1C(=O)Nc1nc2ccccc2[nH]1 | -96* | 109* | 96* | 38 | 96* | 96* | 99* | 107*
OCCC1CN(Cc2cccc3nccnc23)CCN1Cc1ccc(F)c(F)c1 (stereo unspecified) | -11 | 15 | -5 | 13 | 16 | . | . | .
CC1CCN(c2ccc(-c3cccc(NC(=O)C(F)(F)F)c3)nn2)CC1 | -66* | 86* | 83 | 22 | 88* | 87* | 94* | 93*
O=C1CCCCC1Sc1nnc(-c2ccc3c(c2)OCO3)o1 (stereo unspecified) | -5 | 85* | 25 | -4 | 69* | 74* | 86* | 92*
Cc1ccccc1Oc1ccc2c(c1)[C@@H]1C[C@H](N(C)C(=O)c3ccc(C#N)cc3)[C@H]([C@H](C)O)C(=O)N1CC2 | 10 | -5 | 10 | -7 | 6 | . | . | .
CCCC(=O)NC(c1ccccc1Cl)c1ccc2cccnc2c1O (stereo unspecified) | -8 | 53* | ? | 13 | 4 | 62* | . | . | Mdm2-MdmX confirm=91*
O=c1c2ccccc2cnn1-c1nc2ccccc2[nH]1 | -51* | 107* | 88* | -14 | 92* | 95* | 94* | 99*
Cc1c(Cl)cccc1NC(=O)CNC(=O)Cc1n[nH]c(=O)c2ccccc12 | 1 | 9 | 5 | 0 | 8 | . | . | .
C(=NN1CCCCCC1)c1ccc2ccccc2n1 | -84* | 91* | 86* | 2 | 87* | 96* | 97* | 103*
CN(C)CCCN1C(=O)c2cccc3cccc(c23)C1=O | 13 | 27 | -26 | -72 | 24 | . | . | .
O=C(CN1C(=O)C2C3C=CC(C3)C2C1=O)OCC(=O)c1ccc(Br)cc1 (stereo unspecified) | 10 | 9 | -4 | 9 | 4 | . | . | .
CCCn1c2ccccc2c2cnn(CC(=O)NC3CCCC(C)C3C)c(=O)c21 (stereo unspecified) | -12 | 11 | 16 | 16 | 12 | . | . | .
Cc1cc2c(c(/C=C/C(=O)c3ccccc3)c1)OC1(C=C2)Oc2ccccc2C(=O)N1C (stereo unspecified) | -23 | 80* | 93* | 62* | 80* | 99* | 62* | 105* | CF NFkB conf=-122
SMILES | KKLEB cytotox | Peg3 prom inh-1 | Shn3 inh set2 | CF NFkB block | HIF-2a block | Peg3 prom inh-2 | HIF-2a inh conf | HIF-1a cs | others
CC(=O)Nc1ccc(NC(=O)c2nc(S(=O)(=O)Cc3cccc(C)c3)ncc2Cl)cc1 | -31 | 102* | 97* | 102* | -23 | 96* | . | . | CF NFkB conf=82*;Mdm2-MdmX confirm=103*
O=[N+]([O-])c1ccc(-c2nc(C(Cl)Cl)c3ccccc3n2)cc1 | -46 | 64* | 67 | 33 | -29 | 34 | . | . | Mdm2-MdmX confirm=102*
COC(=O)C1(C(F)(F)F)C2C=CC(C2)N1S(=O)(=O)c1ccc(C)cc1 (stereo unspecified) | 0 | 9 | -6 | -10 | 10 | . | . | .
Cn1nnnc1Sc1ncnc2scc(-c3cccc4ccccc34)c12 | -43 | 98* | -4 | 48 | 53* | 97* | 68* | 105*
COc1cccc(C(C[N+](=O)[O-])c2c(C)[nH]n(-c3ccccc3)c2=O)c1 (stereo unspecified) | 5 | 20 | -12 | -3 | 11 | . | . | .
COc1cccc(NC(=O)c2nc(S(C)(=O)=O)ncc2Cl)c1 | -37 | 108* | 97* | 88* | 68* | 98* | 65* | 11 | CF NFkB conf=61*;Mdm2-MdmX confirm=101*
CN1OC[C@@H]2CN[C@H](c3ccc(-c4cc5ccccc5o4)cc3)C[C@@H]21 | -46 | 89* | 85 | -4 | 90* | 90* | 96* | 98*
O=C(O)c1ccc(N/N=C/c2ccc(OC(=O)c3cccc(Cl)c3)cc2)cc1 | -4 | 69* | 19 | -1 | 72* | 64* | 83* | 83*
Nc1nc(CCl)nc(Nc2cccc3ccccc23)n1 | -80* | 64* | 1 | 83* | 40* | 72* | . | . | Mdm2-MdmX confirm=102*
O=c1c(Cl)c(N2CCCCC2)cnn1-c1nc2ccccc2[nH]1 | -56* | 88* | 44 | 4 | 70* | 67* | 79* | 86*
CCOC(=O)C1=C(C)N(CCCC(=O)O)C(=O)NC1c1ccccc1 (stereo unspecified) | -5 | -6 | -4 | 3 | 8 | . | . | .
C=CCn1c(C)cc(C(=O)CN2NS(=O)(=O)c3ccccc3C2=O)c1C | -12 | -159 | -61 | 12 | -245 | . | . | .
COc1ccc(Br)cc1/C(C)=N/NC1=NCCN1 | -3 | 17 | 46 | 1 | 22 | . | . | .

Screening results deposited in PubChem by several laboratories.
